Assay outcomes: PubChem, National Center for Advancing Translational Sciences (NCATS)
Sampled rows, rich in hits. Any-hit rate of the full collection: about 14%.
HCMV inh: qHTS Assay for inhibitors of the human cytomegalovirus (HCMV). HFF cells, HCMV-luciferase reporter, 72 h; active compounds read low. AID 1259415, 2018. activity change, negative = inhibition, % at 57.5 µM. 4.5% of 410,000 active; in the data active = activity change below about -60%; inconclusive = no clear call, values can overlap the other calls; inactive = above about -39%
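Two-dose cell screen: HFF monolayers treated with compounds and infected with luciferase-expressing HCMV at 1 PFU/cell, 72 h at 37C, then lysed for luciferase measurement.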
Sm TGR inh: qHTS Assay for the Inhibitors of Schistosoma Mansoni Peroxiredoxins; 3% of 360,000 active; AID 485364, 2010; purified TGR, DTNB reduction, TNB absorbance 405 nm; Potency, µM (series often up to 114 µM), for inactives: at the top dose activity change, negative = inhibition, actives largely listed as inhibitors; Schistosoma mansoni thioredoxin glutathione reductase (TGR), Q962Y6; also: potency is read from the fitted curve at half-maximal effect; nearly all actives have a fitted effect of over 60% in size
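Kinetic colorimetric format: TGR-catalysed, NADPH-driven DTNB reduction monitored via TNB absorbance. Enzyme dispensed at 20 nM; compound exposure 15 min at room temperature before reaction start.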
Pf growth 96h: Primary qHTS for delayed death inhibitors of the malarial parasite plastid, 96 hour incubation. P. falciparum luciferase reporter growth, 96 h. Potency, µM (titrated, usually from 28.7 µM), for the others: at the highest dose activity change, negative = inhibition, actives largely listed as inhibitors. AID 504834, 2011. 6.9% of 320,000 active; also: potency is read from the fitted curve at half-maximal effect
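96 h incubation, 37 C, 5% CO2, of luciferase-reporter P. falciparum-infected RBCs (2% hematocrit, 0.05% parasitemia final) with test compounds; endpoint luminescence.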
Pf growth 48h: Primary qHTS for delayed death inhibitors of the malarial parasite plastid, 48 hour incubation | P. falciparum luciferase growth in erythrocytes, 48 h | Potency, µM (highest dose often 28.7 µM), inactives show top-dose activity change, negative = inhibition, hits mostly inhibitors | 5.9% of 310,000 active | AID 504832, 2011; also: potency is read from the fitted curve at half-maximal effect
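Read-out is firefly luciferase luminescence from an integrated reporter in P. falciparum, so falling signal marks reduced parasite growth. Infected erythrocytes were at 2% hematocrit and 0.1% parasitemia (final) in Albumax-supplemented RPMI 1640.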
FBPA Giardia inh: qHTS Assay for Inhibitors of Fructose-1,6-bisphosphate Aldolase from Giardia Lamblia | A8B2U2 | purified Giardia FBPA | Potency, µM (highest dose often 59.6 µM), inactives show top-dose activity, negative = inhibition, most hits filed as inhibitors | 0.71% of 290,000 active; also: potency is read from the fitted curve at half-maximal effect; nearly all actives have a fitted effect of over 55% in size
Target sequence (A8B2U2 whole entry, looked up): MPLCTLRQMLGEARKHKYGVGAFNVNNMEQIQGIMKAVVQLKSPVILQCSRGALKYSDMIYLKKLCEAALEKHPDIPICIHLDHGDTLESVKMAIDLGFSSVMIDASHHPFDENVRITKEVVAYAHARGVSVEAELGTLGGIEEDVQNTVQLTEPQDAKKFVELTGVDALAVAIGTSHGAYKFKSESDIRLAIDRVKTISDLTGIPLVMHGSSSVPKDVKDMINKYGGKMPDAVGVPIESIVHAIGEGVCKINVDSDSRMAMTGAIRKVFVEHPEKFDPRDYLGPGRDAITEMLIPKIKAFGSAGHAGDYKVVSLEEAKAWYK
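Giardia FBPA (40 nM reagent) was preincubated 10 min at RT with compound (up to 57.5 uM final), then substrate plus GAPDH/TPI/NAD/arsenate coupling system with diaphorase/resazurin was added; resorufin fluorescence (525/598 nm) was read after 20 min.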
An asterisk follows results filed as active; ? = inconclusive; . = no result given; [ ] = dose if it differs, or a comment. Unless noted, calls follow the shape of the dose curve; as a rule, active = well fitted curve in the direction sought with a large enough effect; inconclusive = small, poorly fitted or top-dose-only effect, or another doubt; inactive = no such curve, though single readings can be large; an effect the other way counts as inactive or inconclusive. % is scaled to controls: 0 for no effect and ±100 for the full control effect.

SMILES | HCMV inh | Sm TGR inh | Pf growth 96h | Pf growth 48h | FBPA Giardia inh
FC(F)(F)c1ccc(CN2C[C@@H]3C(c4ccc(Cl)nc4)C4(c5ccccc5)CC3(C4)[C@H]2c2ccccc2)cc1 (stereo not given in full) | -65.1* | ? | ? | 11.7µM* | -0.1%
O=C(CSc1ncc(-c2ccccc2)[nH]1)Nc1ccccc1 | ? | -2.6% | . | 6.7% | -6.1%
CCC(=O)Nc1ccc2c(c1)OCCO2 | 10.3 | -1.9% | 29.3% | ? | 1.2%
Cc1c(P(=S)(c2ccccc2)c2ccccc2)[n+]2ccccc2n1C | -63.9* | 58.5% | -27.0% | ? | -0.1%
Clc1ccccc1CSC1=NCCN1 | 3.4 | -23.2% | 23.0% | 14.7µM* | -7.2%
CCN(C)C1CN(Cc2cn(CCCC(=O)OC)nn2)S(=O)(=O)C1 (stereo not given) | -5.2 | . | . | . | .
CC(C)(C)c1ccc(/C=C2\CCn3c2nc2cc(C(=O)O)ccc2c3=O)cc1 | . | 0.1% | -14.3% | . | -22.6%
CCC(=O)c1ccc2c(c1)OCCO2 | 18.5 | -3.1% | 15.8% | 19.2% | 1.9%
CC1(C)CC(=O)C2=C(C1)OC(N)=C(C#N)C2c1ccoc1 (stereo not given) | 55.9 | -15.4% | -5.9% | -10.3% | -14.2%
C[C@H]1CN([C@@H](C)CO)C(=O)CCCn2nncc2CO[C@H]1CN(C)C(=O)Cc1ccccc1 | 1.5 | . | . | . | .
O=C(O)c1ccccc1-n1c(-c2ccccc2)cc2c1CCCC2=O | -26.8 | -3.5% | 0.9% | 13.1% | 0.8%
O=C1NC(c2ccccc2)=C(c2ccc3ccccc3n2)C(c2ccc(F)cc2)N1 (stereo not given) | 0.2 | -7.7% | 4.15µM* | 5.22µM* | -4.7%
CC(=O)Nc1ccn(C2OC(C(COC(C)=O)NC(=O)C(COCc3ccccc3)NC(=O)OC(C)(C)C)C(OC(C)=O)C2OC(C)=O)c(=O)n1 (stereo not given) | . | . | . | . | 7.1%
Cc1ccc(C2(c3noc(CN(C)CCO)n3)CCCC2)cc1 | -13.4 | -11.2% | 0.4% | ? | -0.9%
CN1c2cc(Cl)ccc2-c2nc(SCC(=O)Nc3ccc(F)cc3F)ncc2S1(=O)=O | -63.3* | 8.4% | . | . | .
C#CCOCCOCCOCCNc1nc(N2CCN(C(=O)CCCCCCCCCCNC(=O)[C@@H](CCSC)n3cc(CCO)nn3)CC2)nc(N2CCN(C(=O)CCCCCCCCCCNC(=O)[C@H]([C@@H](C)CC)n3cc(CCCCCN)nn3)CC2)n1 | . | 1.0% | 2.08µM* | 1.65µM* | .
COc1ccc(CNc2ncnc3cc(Cl)ccc23)cc1OC | -69.9* | 0.8% | 5.9% | 11.4% | 5.7%
Cc1onc(-c2c(F)cccc2Cl)c1C(=O)Nc1nccs1 | ? | -14.8% | -18.0% | -11.6% | -8.0%
CNC(=S)Nc1cc(C(=O)N2CCCC2)ccc1N1CCCC1 | 55.3 | -1.4% | 5.22µM* | 22.2% | -3.5%
Cc1cc(Br)ccc1NC(=O)CNC(=O)Cn1ncc(Cl)c(Cl)c1=O | -100.9* | 1.41µM* | 1.0% | 11.3% | -4.0%
CCOc1ccc(C(=O)Nc2nnc(S(=O)(=O)Nc3ccccc3)s2)cc1 | 39.5 | 1.8% | . | . | .
COc1ccc(N(CC(=O)Nc2cc(C)cc(C)c2)S(=O)(=O)c2ccccc2[N+](=O)[O-])c(OC)c1 | 24.4 | -1.6% | 8.28µM* | ? | -0.7%
O=C1NC(c2ccccc2)=C(c2ccc3ccccc3n2)C(c2ccccc2)N1 (stereo not given) | 1.7 | 3.6% | 5.22µM* | 11.7µM* | 1.4%
Cc1cc(C)c(NC(=O)CC(=O)c2ccccc2)c(Cl)c1 | ? | -7.3% | 7.6% | 18.9% | 13.5%
CC(=O)C1=C(c2ccc(Br)cc2)C(=O)c2ccccc2C1=O | ? | ? | ? | ? | 0.281µM*
SMILES | HCMV inh | Sm TGR inh | Pf growth 96h | Pf growth 48h | FBPA Giardia inh
Cc1ccc(NC(=O)c2cc(-c3ccccc3)nn2-c2ccccc2)cc1 | -29.6 | 4.9% | 10.4µM* | -12.7% | -8.6%
COc1cccc(C(O)c2nc(/C=C/c3ccc(C(F)(F)F)cc3)cs2)c1 (stereo not given) | -62.2* | . | . | . | .
O=C1N/C(=C/c2ccc(N3CCOCC3)cc2)C(=O)N1Cc1ccc(F)cc1 | -21.8 | -17.1% | 51.9% | -18.2% | 2.1%
Cc1ccc(CN2COc3c(Cl)cc4c(-c5ccccc5)cc(=O)oc4c3C2)cc1 | -1.2 | 7.1% | . | . | .
CC(=O)NCCNc1cc(-c2ccccc2CN(C)C)ncn1 | . | . | . | . | -0.2%
CC(C)NC(=O)COc1coc(CN2CCN(c3cccc(Cl)c3)CC2)cc1=O | -24.8 | -9.5% | 11.7µM* | 2.4% | .
O=C(CSc1nc(=O)n2ccccc2n1)OCc1ccccc1 | -33.8 | -1.9% | -4.5% | ? | .
Cc1cc(OCC(=O)Nc2ccc(S(=O)(=O)N3CCN(C)CC3)cc2)cc(C)c1Cl | -14.8 | -15.5% | 11.6% | ? | ?
CCCCc1cc(=O)oc2cc(O)ccc12 | -103.7* | . | ? | ? | 6.3%
CCCCN=c1scc(-c2ccc3c(c2)NC(=O)CO3)n1N=C1CCCC1 | -75.6* | ? | 9.28µM* | . | -14.5%
Cc1nc2ccc(NC(=O)c3cccs3)cc2c(=O)n1Cc1ccc(Cl)cc1 | -98.4* | 7.9% | 3.29µM* | ? | -2.5%
O=C(c1cccs1)N1CCN(C(=O)C2CCCO2)CC1 (stereo not given) | 43.2 | -4.9% | 4.65µM* | 13.5% | 3.0%
Cc1ccc(Cl)cc1N1CCN(CCNC(=O)Nc2ccc(Cl)cc2)CC1 | -90.2* | -0.7% | . | . | .
Cc1cccc(C(=O)N2CCc3cc(CNS(=O)(=O)c4cccs4)ccc32)c1 | -61.8* | -0.3% | . | . | .
CCOc1ccccc1N1CCN(C(=O)c2c(Cl)cnn2C)CC1 | 11.6 | -17.7% | 22.0% | -5.1% | .
COC(=O)C1=C(c2ccc(OC(F)(F)F)cc2)C[C@@H]2CC[C@H]1N2C(=O)NCCOc1ccccc1Cl | -8.1 | -17.2% | ? | 10.4µM* | .
CCOP(=O)(OCC)/C(=N/OC(=O)c1ccc(Cl)cc1Cl)C(N)=O | 54.6 | 6.31µM* | 13.0% | 1.2% | -28.8%
COc1ccc(NC(=O)N(C)C[C@H]2Oc3ccc(NC(=O)Cn4cnnn4)cc3C(=O)N([C@H](C)CO)C[C@@H]2C)cc1 | 15.7 | . | . | . | .
CN1CCN(c2ccccc2NC(=O)c2cc3ccccc3o2)CC1 | 108.1 | -22.5% | 4.65µM* | ? | 0.2%
CCOc1ccc(C2CC(c3cccc(Cl)c3)n3nc(N)nc3N2)cc1 (stereo not given) | -19.0 | -12.9% | 3.7µM* | 4.4% | 2.4%
O=C(CSc1nc(CCC2CCCC2)nc2ccccc12)NCc1ccc2c(c1)OCO2 | ? | 3.4% | ? | -18.8% | 5.4%
CC(C)n1c(NCc2cc(Cl)ccc2O)nc2ccccc21 | 5.3 | -21.8% | 26.2% | . | -4.5%
O=C(Nc1cccc(Oc2ccc(C(=O)O)c(C(=O)O)c2)c1)c1ccc(-c2ccccc2)cc1 | 9.0 | -12.9% | 56.2% | 1.65µM* | ?
